Inconclusive results are not listed. Calls of active or inactive are those of the source. The call rests on the fitted dose curve; in most records, active means well fitted curve in the direction sought with a large enough effect; inconclusive means small, poorly fitted or top-dose-only effect, or another doubt; inactive means no such curve, though single readings can be large; an effect the other way counts as inactive or inconclusive.
How the values were obtained:
[1] = target: Rap guanine nucleotide exchange factor 3 (Homo sapiens) (UniProt O95398); assay: Confirmatory qHTS for agonist of cAMP-regulated guanine nucleotide exchange factor 3 (EPAC1) (AID 1645881); details: EPAC1 Rap1B BODIPY-GDP exchange fluorescence; series mostly up to 154 µM;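 further: EPAC1 catalysed release of BODIPY-GDP from Rap1B seen as fluorescence loss; 100% = effect of cAMP agonist control; nearly all actives have a fitted effect of over 75% in size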
[2] = target: Rap guanine nucleotide exchange factor 4 (Homo sapiens) (UniProt Q8WZA2); assay: Confirmatory qHTS for agonist of cAMP-regulated guanine nucleotide exchange factor 4 (EPAC2) (AID 1645884); details: EPAC2 GEF activity, Rap1B-BODIPY-GDP fluorescence; series mostly up to 154 µM;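 further: nucleotide exchange releases bodipy-GDP from Rap1 and this lowers its fluorescence; on the % scale 0 is the no-effect control and ±100 the full control effect; nearly all actives have a fitted effect of over 65% in size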
[3] = target: Rap guanine nucleotide exchange factor 3 (Homo sapiens) (UniProt O95398); assay: Counterscreen qHTS for antagonist of cAMP-regulated guanine nucleotide exchange factor 3 (EPAC1) (AID 1645888); details: Rap1B-BODIPY-GDP nucleotide exchange, fluorescence; series mostly up to 154 µM;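 further: fluorescence loss as bound BODIPY-GDP is released from Rap1B; % of control where 0% means no effect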
How it was run: (§1)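 Rap1B–BODIPY-GDP (250 nM) with 50 uM GDP; compounds pin-transferred to 9.74 nM–152 uM final (activator) or from 7.32 nM upwards (inhibitor). Fluorescence Ex/Em 480/540 nm read at 5 and 30 min, then after adding cAMP or buffer, at room temperature.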

[4] = target: Rap guanine nucleotide exchange factor 3 (Homo sapiens) (UniProt O95398); assay: Counterscreen qHTS for agonist of cAMP-regulated guanine nucleotide exchange factor 3 (EPAC1) (AID 1645889); details: EPAC1 Rap1B-BODIPY-GDP exchange, fluorescence; series mostly up to 154 µM; further: % of control where 0% means no effect; nearly all actives have a fitted effect of over 40% in size
How it was run: as §1

Rap guanine nucleotide exchange factor 4 (Homo sapiens), sequence (Q8WZA2 whole entry, looked up): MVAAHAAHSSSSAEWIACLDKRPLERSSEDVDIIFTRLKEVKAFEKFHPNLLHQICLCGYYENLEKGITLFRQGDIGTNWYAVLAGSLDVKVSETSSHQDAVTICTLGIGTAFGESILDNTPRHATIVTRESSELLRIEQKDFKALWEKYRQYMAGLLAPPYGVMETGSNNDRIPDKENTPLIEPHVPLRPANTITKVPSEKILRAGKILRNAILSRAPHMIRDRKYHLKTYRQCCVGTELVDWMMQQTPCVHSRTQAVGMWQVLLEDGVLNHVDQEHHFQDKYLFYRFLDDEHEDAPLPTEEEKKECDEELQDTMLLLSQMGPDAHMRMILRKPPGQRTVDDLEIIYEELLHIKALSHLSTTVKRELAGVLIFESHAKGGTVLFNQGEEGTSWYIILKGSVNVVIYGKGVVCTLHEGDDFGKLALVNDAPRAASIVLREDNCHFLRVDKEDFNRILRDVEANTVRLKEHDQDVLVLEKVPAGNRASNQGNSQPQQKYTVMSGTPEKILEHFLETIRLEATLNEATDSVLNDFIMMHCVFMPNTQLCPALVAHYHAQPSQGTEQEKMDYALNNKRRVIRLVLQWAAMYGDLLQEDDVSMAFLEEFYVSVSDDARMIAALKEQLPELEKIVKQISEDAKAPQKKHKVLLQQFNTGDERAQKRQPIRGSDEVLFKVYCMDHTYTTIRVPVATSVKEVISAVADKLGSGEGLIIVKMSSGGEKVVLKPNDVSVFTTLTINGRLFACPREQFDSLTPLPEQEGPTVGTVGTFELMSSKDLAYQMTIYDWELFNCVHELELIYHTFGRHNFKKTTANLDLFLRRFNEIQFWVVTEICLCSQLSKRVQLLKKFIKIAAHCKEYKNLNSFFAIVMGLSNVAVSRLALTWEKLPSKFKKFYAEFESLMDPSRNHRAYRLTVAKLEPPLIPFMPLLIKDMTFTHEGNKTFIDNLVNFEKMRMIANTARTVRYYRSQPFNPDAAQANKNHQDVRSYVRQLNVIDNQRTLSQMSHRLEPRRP
Rap guanine nucleotide exchange factor 3 (Homo sapiens), sequence (O95398 whole entry, looked up): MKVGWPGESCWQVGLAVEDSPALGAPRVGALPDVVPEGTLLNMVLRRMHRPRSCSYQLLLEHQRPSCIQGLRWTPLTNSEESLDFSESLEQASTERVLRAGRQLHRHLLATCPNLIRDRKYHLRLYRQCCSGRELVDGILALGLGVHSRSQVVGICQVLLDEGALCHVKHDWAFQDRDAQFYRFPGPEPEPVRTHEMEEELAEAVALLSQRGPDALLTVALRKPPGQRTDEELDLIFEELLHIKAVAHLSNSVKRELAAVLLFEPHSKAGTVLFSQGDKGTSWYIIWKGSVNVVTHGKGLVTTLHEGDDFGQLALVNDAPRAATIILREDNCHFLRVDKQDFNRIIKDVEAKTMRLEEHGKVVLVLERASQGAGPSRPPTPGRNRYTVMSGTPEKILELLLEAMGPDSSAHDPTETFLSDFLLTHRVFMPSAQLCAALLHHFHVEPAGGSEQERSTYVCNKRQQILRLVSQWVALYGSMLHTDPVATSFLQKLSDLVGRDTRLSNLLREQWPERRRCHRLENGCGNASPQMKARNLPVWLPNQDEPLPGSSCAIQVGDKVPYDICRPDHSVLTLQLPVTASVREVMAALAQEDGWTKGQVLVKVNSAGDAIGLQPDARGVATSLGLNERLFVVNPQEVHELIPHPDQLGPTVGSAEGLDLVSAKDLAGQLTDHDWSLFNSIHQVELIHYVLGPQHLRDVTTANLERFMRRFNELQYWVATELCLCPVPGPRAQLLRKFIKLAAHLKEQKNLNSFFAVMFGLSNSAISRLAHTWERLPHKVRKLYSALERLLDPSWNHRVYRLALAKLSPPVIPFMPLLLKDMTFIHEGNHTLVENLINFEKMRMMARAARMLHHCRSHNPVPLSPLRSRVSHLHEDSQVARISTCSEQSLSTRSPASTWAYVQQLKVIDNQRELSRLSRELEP

O=C(Nc1ccncc1)c1cc2ccccc2cc1O
inactive: Potency [1] | Potency [2] | Potency [3] | Potency [4]

Oc1ccc(-c2cn3c(n2)SCC3)cc1O
inactive: Potency [1] | Potency [2] | Potency [3] | Potency [4]

N=C1S/C(=C\c2ccco2)C(=O)N1c1ccc2c(c1)OCO2
inactive: Potency [1] | Potency [2] | Potency [3] | Potency [4]

Cn1c(N)c(C(=O)COC(=O)Cc2ccc(Cl)c(Cl)c2)c(=O)n(C)c1=O
inactive: Potency [1] | Potency [2] | Potency [3] | Potency [4]

O=[N+]([O-])c1ccc(C=NNc2ccc(S(=O)(=O)O)cc2)cc1
inactive: Potency [1] | activation [2] -6.29% [at 17.1 µM, percent relative to cAMP agonist control] | activity change, negative = inhibition [3] -18.7% [at 30.8 µM] | activation [4] 6.23% [at 30.8 µM]

O=C(Cc1ccc(Br)c2ccccc12)N/N=C/c1ccccn1
inactive: Potency [1] | Potency [2] | Potency [3] | Potency [4]

O=C(CC1C[C@H](C(=O)N2CCCCC2)[C@@]2(CCc3ccccc3)c3[nH]c4ccccc4c3CCN2C1=O)NCCCn1ccnc1 (some centres undefined)
inactive: Potency [1] | Potency [2] | Potency [3] | Potency [4]

O=C(O)Cc1ccc(N=Nc2c(O)c(C(=O)O)cc3ccccc23)cc1
inactive: Potency [1] | Potency [2] | Potency [3] | Potency [4]

CC(C)CCNC(=O)c1cnn2c(C(F)(F)F)cc(-c3ccco3)nc12
inactive: Potency [1] | Potency [2] | Potency [3] | Potency [4]

N#Cc1c(-c2ccc(Cl)cc2)cc(-c2cccs2)nc1SCC(=O)O
inactive: Potency [1] | Potency [2] | Potency [3] | Potency [4]

Cc1ccccc1-c1ccc(CN2C(C(C)C)C(=O)N(Cc3cn(CCC4OCCO4)nn3)CCS2(=O)=O)cc1 (centres undefined)
inactive: Potency [1] | Potency [2] | Potency [3] | Potency [4]

O=S(=O)(Nc1ccccc1-c1ccccc1)c1ccccc1
inactive: Potency [1] | Potency [2] | Potency [3] | Potency [4]

O=C(COC(=O)c1c2c(nc3ccccc13)/C(=C\c1ccco1)CC2)NC1CCCC1
inactive: Potency [1] | Potency [2] | Potency [3] | Potency [4]

CN(C)c1cc(Cl)c2nonc2c1N
inactive: Potency [1] | Potency [2] | Potency [3] | Potency [4]

CCc1nc2c(OCc3ccc(C(=O)OC)cc3)cccn2c1N(C)C(=O)c1ccc(OC)cc1
inactive: Potency [1] | activation [2] -6.93% [at 17.1 µM, percent relative to cAMP agonist control] | activity change, negative = inhibition [3] 5.67% [at 30.8 µM] | activation [4] 20% [at 30.8 µM]

CCCCCOC(=O)C1=C(C)Nc2nnnn2C1c1ccccc1Cl (centres undefined)
inactive: Potency [1] | activation [2] 12.2% [at 17.1 µM, percent relative to cAMP agonist control] | activity change, negative = inhibition [3] -14.1% [at 30.8 µM] | activation [4] 21.2% [at 30.8 µM]

CCCCc1ccc(NC(=O)CN2C(=O)C3CCCCC3C2=O)cc1 (centres undefined)
inactive: Potency [1] | Potency [2] | Potency [3] | Potency [4]

O=C(O)c1cc(N/N=C/C=C/c2ccccc2)ccc1Cl
inactive: Potency [1] | Potency [2] | Potency [3] | Potency [4]

CC(c1ccon1)N(C)Cc1cn(C)nc1-c1cccc(Cl)c1 (centres undefined)
inactive: Potency [1] | Potency [2] | Potency [3] | Potency [4]

Cc1ccc(C2CC(c3cccs3)=NN2C(=O)CSc2nc(=O)n3cc(C)ccc3n2)cc1 (centres undefined)
inactive: Potency [1] | Potency [2] | Potency [3] | Potency [4]

CC(=O)NC(c1ccc(Cl)cc1Cl)c1ccc2cccnc2c1O (centres undefined)
inactive: Potency [1] | Potency [2] | Potency [3] | Potency [4]

O=C(O)C1Nc2c(Cl)cc(Cl)c(Cl)c2C2C=CCC12 (centres undefined)
inactive: Potency [1] | Potency [2] | Potency [3] | Potency [4]

O=C1c2ccccc2C(c2nnnn2Cc2ccccc2)N1CCc1c[nH]c2ccccc12 (centres undefined)
inactive: Potency [1] | Potency [2] | Potency [3] | Potency [4]

CCOC(=O)C1C(=O)C=C(c2ccc(C)cc2)CC1c1ccccc1 (centres undefined)
inactive: Potency [1] | activation [2] 7.74% [at 17.1 µM, percent relative to cAMP agonist control] | activity change, negative = inhibition [3] -1.31% [at 30.8 µM] | activation [4] 8.22% [at 30.8 µM]

CC1(c2ccccc2)CC(C)(C)N2C(=O)C(=O)c3cccc1c32 (centres undefined)
inactive: Potency [1] | activation [2] -2.11% [at 17.1 µM, percent relative to cAMP agonist control] | activity change, negative = inhibition [3] -4.27% [at 30.8 µM] | activation [4] 21.7% [at 30.8 µM]

CCOC(=O)Cn1nc(C)c(NC(=O)COc2ccccc2[N+](=O)[O-])c1C
inactive: Potency [1] | activation [2] 1.83% [at 17.1 µM, percent relative to cAMP agonist control] | activity change, negative = inhibition [3] -12.5% [at 30.8 µM] | activation [4] 2.17% [at 30.8 µM]
